# Data taken from the supplement of paper PMC4466140.
# Legend:
# Test in all cases: SPOT peptide array binding signal intensity (averaged, normalized) (arbitrary units (background-subtracted, floor 0; scale differs between SH3 domains)); higher = stronger binding of the SH3 domain to the peptide
# AgAbp1 = target: AgAbp1
# In short: (§1)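 GST-fused SH3 domains, from four yeast species, were produced in E. coli BL21(DE3) and captured on glutathione Sepharose. Membranes of cellulose carrying synthetic 15-mer peptides, in which cysteines had been replaced by serines, were exposed to each domain at 10 μg/ml overnight at 4°C in TBS-based blocking buffer. After anti-GST antibody, an HRP anti-mouse secondary and luminol, spots were imaged and quantified using Genespotter. Binding signal is normalized and background-subtracted spot intensity, averaged over replicates, in arbitrary units that differ between domains.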
# AgBbc1 = target: AgBbc1
# In short: as §1
# AgBem1-D1 = target: AgBem1-D1
# In short: as §1
# AgBzz1-D1 = target: AgBzz1-D1
# In short: as §1
# AgBzz1-D2 = target: AgBzz1-D2
# In short: as §1
# AgCyk3 = target: AgCyk3
# In short: as §1
# AgFus1 = target: AgFus1
# In short: as §1
# AgHof1 = target: AgHof1
# In short: as §1
# AgHse1 = target: AgHse1
# In short: as §1
# AgLsb1 = target: AgLsb1
# In short: as §1
# AgLsb4 = target: AgLsb4
# In short: as §1
# AgMyo5 = target: AgMyo5
# In short: as §1
# AgNbp2 = target: AgNbp2
# In short: as §1
# AgRvs167 = target: AgRvs167
# In short: as §1
# AgSho1 = target: AgSho1
# In short: as §1
# AgSla1-D1-D2 = target: AgSla1-D1-D2
# In short: as §1
# AgSla1-D3 = target: AgSla1-D3
# In short: as §1
# CaAbp1-D1 = target: CaAbp1-D1
# In short: as §1
# CaAbp1-D2 = target: CaAbp1-D2
# In short: as §1
# CaBbc1 = target: CaBbc1
# In short: as §1
# CaBem1-D1 = target: CaBem1-D1
# In short: as §1
# CaBzz1-D1 = target: CaBzz1-D1
# In short: as §1
# CaBzz1-D2 = target: CaBzz1-D2
# In short: as §1
# CaCyk3 = target: CaCyk3
# In short: as §1
# CaFus1 = target: CaFus1
# In short: as §1
# CaHof1 = target: CaHof1
# In short: as §1
# CaHse1 = target: CaHse1
# In short: as §1
# CaLsb1 = target: CaLsb1
# In short: as §1
# CaLsb4 = target: CaLsb4
# In short: as §1
# CaMyo5 = target: CaMyo5
# In short: as §1
# CaNbp2 = target: CaNbp2
# In short: as §1
# CaRvs167 = target: CaRvs167
# In short: as §1
# CaRvs167-3 = target: CaRvs167-3
# In short: as §1
# CaSho1 = target: CaSho1
# In short: as §1
# CaSla1-D1-D2 = target: CaSla1-D1-D2
# In short: as §1
# CaSla1-D3 = target: CaSla1-D3
# In short: as §1
# ScAbp1 = target: ScAbp1
# In short: as §1
# ScBbc1 = target: ScBbc1
# In short: as §1
# ScBem1-D1 = target: ScBem1-D1
# In short: as §1
# ScBzz1-D1 = target: ScBzz1-D1
# In short: as §1
# ScBzz1-D2 = target: ScBzz1-D2
# In short: as §1
# ScCyk3 = target: ScCyk3
# In short: as §1
# ScFus1 = target: ScFus1
# In short: as §1
# ScHof1 = target: ScHof1
# In short: as §1
# ScHse1 = target: ScHse1
# In short: as §1
# ScLsb1 = target: ScLsb1
# In short: as §1
# ScLsb2 = target: ScLsb2
# In short: as §1
# ScLsb3 = target: ScLsb3
# In short: as §1
# ScLsb4 = target: ScLsb4
# In short: as §1
# ScMyo3 = target: ScMyo3
# In short: as §1
# ScMyo5 = target: ScMyo5
# In short: as §1
# ScNbp2 = target: ScNbp2
# In short: as §1
# ScPex13 = target: ScPex13
# In short: as §1
# ScRvs167 = target: ScRvs167
# In short: as §1
# ScSho1 = target: ScSho1
# In short: as §1
# ScSla1-D1-D2 = target: ScSla1-D1-D2
# In short: as §1
# ScSla1-D3 = target: ScSla1-D3
# In short: as §1
# SpAbp1-D1 = target: SpAbp1-D1
# In short: as §1
# SpBbc1 = target: SpBbc1
# In short: as §1
# SpBzz1-D1 = target: SpBzz1-D1
# In short: as §1
# SpBzz1-D2 = target: SpBzz1-D2
# In short: as §1
# SpCyk3 = target: SpCyk3
# In short: as §1
# SpHof1 = target: SpHof1
# In short: as §1
# SpHof1-2 = target: SpHof1-2
# In short: as §1
# SpHof1-3 = target: SpHof1-3
# In short: as §1
# SpHse1 = target: SpHse1
# In short: as §1
# SpLsb1 = target: SpLsb1
# In short: as §1
# SpLsb4 = target: SpLsb4
# In short: as §1
# SpMyo1 = target: SpMyo1
# In short: as §1
# SpNbp2 = target: SpNbp2
# In short: as §1
# SpPex13 = target: SpPex13
# In short: as §1
# SpRvs167 = target: SpRvs167
# In short: as §1
# SpSla1-D1-D2 = target: SpSla1-D1-D2
# In short: as §1
# SpSla1-D3 = target: SpSla1-D3
# In short: as §1
binder,measurement,setting,value
MTKTPETSPPKRPMG,SPOT peptide array binding signal intensity,AgAbp1,≤ 0
same,SPOT peptide array binding signal intensity,AgBbc1,5.25
same,SPOT peptide array binding signal intensity,AgBem1-D1,66.5
same,SPOT peptide array binding signal intensity,AgBzz1-D1,22
same,SPOT peptide array binding signal intensity,AgBzz1-D2,11.5
same,SPOT peptide array binding signal intensity,AgCyk3,≤ 0
same,SPOT peptide array binding signal intensity,AgFus1,≤ 0
same,SPOT peptide array binding signal intensity,AgHof1,7.25
same,SPOT peptide array binding signal intensity,AgHse1,≤ 0
same,SPOT peptide array binding signal intensity,AgLsb1,1
same,SPOT peptide array binding signal intensity,AgLsb4,2
same,SPOT peptide array binding signal intensity,AgMyo5,946
same,SPOT peptide array binding signal intensity,AgNbp2,25
same,SPOT peptide array binding signal intensity,AgRvs167,3.83
same,SPOT peptide array binding signal intensity,AgSho1,≤ 0
same,SPOT peptide array binding signal intensity,AgSla1-D1-D2,1
same,SPOT peptide array binding signal intensity,AgSla1-D3,≤ 0
same,SPOT peptide array binding signal intensity,CaAbp1-D1,36
same,SPOT peptide array binding signal intensity,CaAbp1-D2,24
same,SPOT peptide array binding signal intensity,CaBbc1,180
same,SPOT peptide array binding signal intensity,CaBem1-D1,17
same,SPOT peptide array binding signal intensity,CaBzz1-D1,30
same,SPOT peptide array binding signal intensity,CaBzz1-D2,21
same,SPOT peptide array binding signal intensity,CaCyk3,7.5
same,SPOT peptide array binding signal intensity,CaFus1,55.5
same,SPOT peptide array binding signal intensity,CaHof1,2
same,SPOT peptide array binding signal intensity,CaHse1,1.25
same,SPOT peptide array binding signal intensity,CaLsb1,0.5
same,SPOT peptide array binding signal intensity,CaLsb4,77
same,SPOT peptide array binding signal intensity,CaMyo5,87.2
same,SPOT peptide array binding signal intensity,CaNbp2,40.5
same,SPOT peptide array binding signal intensity,CaRvs167,17.8
same,SPOT peptide array binding signal intensity,CaRvs167-3,≤ 0
same,SPOT peptide array binding signal intensity,CaSho1,10.5
same,SPOT peptide array binding signal intensity,CaSla1-D1-D2,210
same,SPOT peptide array binding signal intensity,CaSla1-D3,106
same,SPOT peptide array binding signal intensity,ScAbp1,≤ 0
same,SPOT peptide array binding signal intensity,ScBbc1,0.5
same,SPOT peptide array binding signal intensity,ScBem1-D1,≤ 0
same,SPOT peptide array binding signal intensity,ScBzz1-D1,1
same,SPOT peptide array binding signal intensity,ScBzz1-D2,6
same,SPOT peptide array binding signal intensity,ScCyk3,≤ 0
same,SPOT peptide array binding signal intensity,ScFus1,≤ 0
same,SPOT peptide array binding signal intensity,ScHof1,1.25
same,SPOT peptide array binding signal intensity,ScHse1,18.5
same,SPOT peptide array binding signal intensity,ScLsb1,6.5
same,SPOT peptide array binding signal intensity,ScLsb2,2.5
same,SPOT peptide array binding signal intensity,ScLsb3,45.5
same,SPOT peptide array binding signal intensity,ScLsb4,10
same,SPOT peptide array binding signal intensity,ScMyo3,1860
same,SPOT peptide array binding signal intensity,ScMyo5,462
same,SPOT peptide array binding signal intensity,ScNbp2,25
same,SPOT peptide array binding signal intensity,ScPex13,24.2
same,SPOT peptide array binding signal intensity,ScRvs167,7.17
same,SPOT peptide array binding signal intensity,ScSho1,≤ 0
same,SPOT peptide array binding signal intensity,ScSla1-D1-D2,62.5
same,SPOT peptide array binding signal intensity,ScSla1-D3,65.2
same,SPOT peptide array binding signal intensity,SpAbp1-D1,3
same,SPOT peptide array binding signal intensity,SpBbc1,0.5
same,SPOT peptide array binding signal intensity,SpBzz1-D1,30.5
same,SPOT peptide array binding signal intensity,SpBzz1-D2,1.25
same,SPOT peptide array binding signal intensity,SpCyk3,1
same,SPOT peptide array binding signal intensity,SpHof1,18.5
same,SPOT peptide array binding signal intensity,SpHof1-2,18.2
same,SPOT peptide array binding signal intensity,SpHof1-3,≤ 0
same,SPOT peptide array binding signal intensity,SpHse1,13
same,SPOT peptide array binding signal intensity,SpLsb1,2.5
same,SPOT peptide array binding signal intensity,SpLsb4,285
same,SPOT peptide array binding signal intensity,SpMyo1,446
same,SPOT peptide array binding signal intensity,SpNbp2,5.5
same,SPOT peptide array binding signal intensity,SpPex13,≤ 0
same,SPOT peptide array binding signal intensity,SpRvs167,18.5
same,SPOT peptide array binding signal intensity,SpSla1-D1-D2,4
same,SPOT peptide array binding signal intensity,SpSla1-D3,17
